# Experimental data: PubChem BioAssay (NCATS)
# Inconclusive results are not listed. Unmarked numbers belong to inactive results. Active and inactive are the calls of the source. Calls come from the whole dose curve; as a rule, active = well fitted inhibition curve with a large enough effect; inconclusive = small, poorly fitted or top-dose-only effect; inactive = flat fitted curve, though single readings scatter.
# Target: Glutathione peroxidase 1 (Homo sapiens) (UniProt P07203)
# Assay: Primary qHTS Assay for Inhibitors of Recombinant Selenoprotein Glutathione Peroxidase 1 (GPX1) (AID 1845191); note: nearly all actives have a fitted effect of over 65% in size
# Details: recombinant GPX1, GR-coupled NADPH fluorescence, 15 min; series mostly up to 48.8 µM; activity, negative = inhibition: at the top concentration
# Source text: Assay Provider: Elias S.J. Arner MD PhD.
# Department of Medical Biochemistry and Biophysics
# Karolinska Institutet, Solna, Stockholm, Sweden
# Selenoprotein glutathione peroxidases (GPX), like the ubiquitously expressed GPX1 and the ferroptosis modulator GPX4, enact their antioxidant activities by reducing hydroperoxides using glutathione. […] GPX1 and GPX4 inhibitors have thus shown promise as anti-cancer agents. Existing inhibitors are often promiscuous, or modulate GPX activity only indirectly, so novel direct inhibitors identified through screening against GPX1 and GPX4 could be valuable. Here, we developed optimized glutathione reductase (GR)-coupled GPX assays for the biochemical high-throughput screen (HTS) of almost 12,000 compounds with known mechanisms of action. Initial hits were triaged using a GR counter-screen, assessed for isoform specificity using a separate GPX2 assay, and were assessed for general selenocysteine-targeting activity using a thioredoxin reductase (TXNRD1) assay. With this suite of assays, we identified novel GPX1/GPX2- and GPX4-specific inhibitors and can here present a validated pipeline for future discovery research for selenoprotein-targeting agents.
# SEQUENCE No. (e.g., 1, 2, 3, etc.); […] (e.g., Cells, Incubation, Reagent, etc.); VALUE; DESCRIPTION.
# 1; Reagent 1; 3 uL; GPx1 enzyme or no enzyme control in 1536-well, black, solid Greiner assay plate.
# 2; Compound; 25 nL; Kalypsis pin tool (Wako USA) equipped with a 1536-well pin head.
# 3; Incubation; 30 min; room temperature.
# 4; Reagent 2; 1 uL; 10 nM GPX1, 1 mM GSH, 0.5 mM CHP, 0.5 mM NADPH, 100 nM GR, 0.01% BSA substrate
# 5; Detection; Fluorescence; ViewLux microplate reader, excitation 340 nm and emission 450 nm.
# 6; Incubation; 15 min; room temperature.
# 7; Detection; Fluorescence; ViewLux microplate reader, excitation 340 nm and emission 450 nm.
# NOTES (numbers refer to Sequence numbers above)
# 1. 3 uL of 16.66 nM GPX1 and 0.016% BSA in assay buffer (50 mM Tris-HCl, 2 mM EDTA (pH 7.5), 150 mM NaCl) was added to columns 3-48 of 1536-well assay plates using a BioRAPTR Flying Reagent Dispenser (Let's Go Robotics (LGR), Carlsbad, CA). A no-enzyme control (0.01% BSA in TES assay buffer) was added to columns 1-2.
# 2. 25 nL of test compounds and DMSO controls were added to each well with a pin tool (Kalypsys).
# 3. The assay plates were incubated for 30 minutes at room temperature.
# 4. 1 uL of master mix (500 nM glutathione reductase (GR), 5 mM reduced glutathione (GSH), 2.5 mM NADPH in assay buffer) was added. 1 uL of cumene hydroperoxide (CHP) ([2.5 mM] in 50% EtOH) was then added within 5 minutes to initiate the reaction. Final concentrations were: 10 nM GPX1, 1 mM GSH, 0.5 mM CHP, 0.5 mM NADPH, 100 nM GR, 0.01% BSA.
# 5. Initial fluorescence readout (t=0) at 340/450 nm was measured using a ViewLux multimodal detector (PerkinElmer, Waltham, MA).
# 7. Endpoint fluorescence readout (t=15) at 340/450 nm was measured 15 min after room temperature incubation.
# % is set by controls: 0 for no effect and ±100 for the full control effect; potency is the fitted concentration of half-maximal effect.
# Sequence of Glutathione peroxidase 1 (Homo sapiens) (P07203 whole entry, looked up): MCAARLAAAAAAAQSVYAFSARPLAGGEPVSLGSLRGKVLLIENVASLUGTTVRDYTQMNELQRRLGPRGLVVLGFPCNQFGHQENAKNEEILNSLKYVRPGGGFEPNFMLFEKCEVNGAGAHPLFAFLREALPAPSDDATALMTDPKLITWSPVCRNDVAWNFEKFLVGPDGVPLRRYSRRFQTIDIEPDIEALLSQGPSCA
Compound,"activity, negative = inhibition",outcome,Potency
Cc1ccc(C(=O)/C=C/c2ccccc2)s1,-15%,,
CN1CCN(C(c2ccc(F)cc2)c2sc3nc(-c4ccco4)nn3c2O)CC1 (stereo not given),,inactive,
C=C1/C(=C/C=C2\CCC[C@]3(C)[C@@H]([C@H](C)CCCC(C)(C)O)CC[C@@H]23)C[C@@H](O)[C@@H](OCCCO)[C@@H]1O,,inactive,
Oc1c(Br)cc(Br)cc1CNC1CCC(O)CC1 (stereo not given),-14.5%,,
CC(C)(C)NC(=O)N[C@H](C(=O)N1C[C@H]2[C@@H]([C@H]1C(=O)NC(CC1CCC1)C(=O)C(N)=O)C2(C)C)C(C)(C)C (stereo not given in full),0.61%,,
CCC(CN)CC(C)CNCC(O)CNCC(CC)CC(CC)CN (stereo not given),,inactive,
CC(C)NC(=O)C1CCC(n2c(NC(=O)c3ccc(F)cc3)nc3ccc(CN4CCC(C(C)(C)O)CC4)cc32)CC1 (stereo not given),-5.42% [at 27.7 µM],,
CO[C@@H]1C[C@H](O[C@H]2[C@H](C)[C@H](O[C@@H]3O[C@@H](C)C[C@@H](N(C)C)[C@H]3OC(C)=O)[C@H](C)C[C@]3(CO3)C(=O)[C@H](C)[C@H](OC(C)=O)[C@H](C)[C@H](C)OC(=O)[C@@H]2C)O[C@H](C)[C@H]1OC(C)=O,1.64%,,
O=C1CCC[C@@H]2[C@@H]3CCC[N@+]4([O-])CCC[C@H](CN12)[C@H]34,,inactive,
Fc1ccc(N2CCN(c3nc4ccccc4c4nc(-c5cccnc5)nn34)CC2)cc1,,inactive,
CCCCC(=O)N(Cc1ccc(-c2ccccc2-c2nn[nH]n2)cc1)[C@H](C(=O)O)C(C)C,,,inactive
OC(c1ccccc1)(c1ccccc1)C12CC[N+](CCOCc3ccccc3)(CC1)CC2,-2.29%,,
CNC(=O)c1ccccc1Nc1nc(Nc2ccc3c(c2OC)CCC[C@H](N2CCN(CCO)CC2)C3)ncc1Cl,,,inactive
CC1CCc2c(sc3nc(-c4cc5ccccc5oc4=O)nc(Cl)c23)C1 (stereo not given),,inactive,
O=C(CCCCCCSc1ccc2ccccc2c1)NO,,inactive,
CC1CCCC(C)N1C(=S)Nc1cccc(C(F)(F)F)c1 (stereo not given),,,22.7 µM (active)
CC(C)=CCCC(C)=CCCC(C)=CCCC=C(C)CCC=C(C)CCC=C(C)C,-10.5%,,
NNCCc1ccc(NC(=O)CCCc2ccccc2)cc1,,inactive,
O=C(N[C@H]1CCS[C@H]2CCC[C@@H](C(=O)O)N2C1=O)[C@@H](S)Cc1ccccc1,,,10.1 µM (active)
CC(C)(O)CNc1ncc(-c2ccnc(Nc3ccnc(Cl)c3)n2)c(CC2CC2)n1,,inactive,

Compound,"activity, negative = inhibition",outcome,Potency
O=C(CCl)Nc1ccc(S(=O)(=O)c2ccc(NC(=O)CCl)cc2)cc1,-2.14%,,
CCCCCCCCCCCCOC(=O)CS(=O)(=O)O,3.4%,,
OC[C@H]1O[C@H](O)[C@H](O)[C@@H](O)[C@@H]1O,-10.6%,,
CC(C)(O)C1CCC(Nc2ccc3ncc(-c4cccc(C(F)(F)F)c4)n3n2)CC1 (stereo not given),-23.7%,,
Cn1c(/C=C/C(=O)NO)ccc1/C=C/C(=O)c1cccc(F)c1,,inactive,
Cc1cc2nc3c(=O)[nH]c(=O)nc-3n(C[C@H](O)[C@H](O)[C@H](O)COP(=O)(O)OP(=O)(O)OC[C@H]3O[C@@H](n4cnc5c(N)ncnc54)[C@H](O)[C@H]3O)c2cc1C,,inactive [at 27.7 µM],
Cc1cc(Nc2cccc(Cl)c2)nc2ccc(NC(=O)Cc3cccc(C(F)(F)F)c3)cc12,,inactive,
[2H]N[C@@H](Cc1ccccc1)C(=O)N1CCC[C@H]1C(=O)N[C@@H](CCCNC(=N)N)C(=O)N1CCC[C@H]1C(=O)NCC(=O)NCC(=O)NCC(=O)NCC(=O)N[C@@H](CC(N)=O)C(=O)NCC(=O)N[C@@H](CC(=O)O)C(=O)N[C@@H](Cc1ccccc1)C(=O)N[C@@H](CCC(=O)O)C(=O)N[C@@H](CCC(=O)O)C(=O)N[C@H](C(=O)N1CCC[C@H]1C(=O)N[C@@H](CCC(=O)O)C(=O)N[C@@H](CCC(=O)O)C(=O)N[C@@H](Cc1ccc(O)cc1)C(=O)N[C@@H](CC(C)C)C(=O)O)[C@@H](C)CC,,inactive [at 9.52 µM],
CCCCCCCCCCCCCCCC(=O)OCC(O)C1OC(=O)C(O)=C1O (stereo not given),,inactive,
O=C1Cc2ccccc2N1,-9.52%,,
CO[C@@H]1[C@@H](OC2OC(C)C(OC3CC(C)(O)C(OC(=O)CC(C)C)C(C)O3)C(N(C)C)C2O)[C@@H](CC=O)C[C@@H](C)C(=O)/C=C\C2O[C@H]2C[C@@H](C)OC(=O)C[C@H]1OC(C)=O (stereo not given in full),-24.9%,,
COc1cccc(N2CCN(C(=O)Cn3ncc4c3-c3ccccc3OC4)CC2)c1,-10.3%,,
CCN1/C(=C/C=C/C=C/c2sc3ccccc3[n+]2CC)Sc2ccccc21,,,1.43 µM (active)
CCCCC(F)(F)C1(O)CCC2C(CC(=O)C2CCCCCCC(=O)O)O1 (stereo not given),-7.71%,,
O=C(Nc1ccc(-c2ccnc(Nc3ccc(N4CCOCC4)cc3)n2)cc1)[C@@H]1CCCN1,,,inactive
C=CC[N@@+]12CC[C@]34c5ccccc5N5/C=C6\C7N(/C=C(\C53)[C@@H](C[C@@H]41)/C(=C/CO)C2)c1ccccc1[C@@]71CC[N@@+]2(CC=C)C/C(=C\CO)[C@@H]6C[C@@H]12 (stereo not given in full),-28.9%,,
Cc1c(OCC(F)(F)F)ccnc1C[S@@](=O)c1nc2ccccc2[nH]1,,,10.1 µM (active)
CCC[C@@H]1C[C@@H](C(=O)N[C@@H](C2O[C@H](SC)[C@H](O)[C@@H](O)[C@H]2O)[C@H](C)Cl)N(C)C1 (stereo not given in full),-18.6%,,
CSCCNc1nc(SCCC(F)(F)F)nc2c1ncn2[C@@H]1O[C@H](COP(=O)(O)OP(=O)(O)C(Cl)(Cl)P(=O)(O)O)[C@@H](O)[C@H]1O,,inactive,
Cn1c(=O)cc(N2CCC[C@@H](N)C2)n(Cc2cc(F)ccc2C#N)c1=O,-8.65%,,
